From the supplement of paper PMC12632987
Over roughly 2,300 sequences, “median log2 fold change of GCK-ALFA target abundance (FLAG IP / Myc IP barcode read proportion)” has its median near 0.095; the lowest 2% begin near -0.47. Many of the other results were omitted from the sample, so the lowest values are more common in it than they were.

B1: LC3A_23_609 (protein)
chain: MYLIDFEVDLIGEPEEIEKIEKELLEALEEFLEENKDKIVDYEIEVEREELEDGRTYLSIRLKILIDGTREEAEALANEITTIASEIAPDAVISVEVEEV
B2: LC3A_147_509 (protein)
chain: YIVEIDIDLLVKNKVEEVKEKFKEIVEELKKKGYEVELEIEEEKIDENTYYVKVKITIKAETKEEAEEAANLTLDLLDKLEEELKEDILGSLISVEITEA
B3: LC3A_free_39_2183 (protein)
chain: SSEETKKLKEELLKLAEEEGEETKELAEKLIELIGEELERIKRLLELMKKLKEAGVDLKEALKEALELAEELKKKGKSKEEIAEAVLELMQDKYNLIPID
B4: LC3A_free_26_2149 (protein)
chain: DEFIDIVELDKAIDLLEELLKLLEENELASEEEKKLAKEALEEAKKETLESLKKALKLVEELLKLLKKNEKLPEETKKKLIKLAEEAIKHIKENIKIMES
B5: LC3A_3_1540 (protein)
chain: MDAAVAAALARLRAAGASAATLAAFEAAVAALRERGYDAALETLIAETDRLLGLSDALLLAFFEEVLELVETEDIDEEELIARIREIARTTLSEAEIEEL
B6: LC3A_28_1107 (protein)
chain: SSVDEENAKALAEAEKAAAAGEPAVITITVKSTDTQEDIDKKIETMEKIAEILKDVKDAAIIIDLDGEIPQEYLDKLADKGEEIEKKYPNITVIIALDEE
B7: LC3A_3_1662 (protein)
chain: AEELIEETLAWLREQGRSEETLEAAREAMTALKEKGYYEALETFAELLRELADLSDELLLELAEEVLELVETSDLDEESMTEEIREIARTIRSEAEIEEL
B8: LC3A_132_247 (protein)
chain: SEEELEKALEELKEILEKIVELLKAGKDPLPQIVKLEELAREIAKKLSLEETEKLVDEAIEYAEELFEKELDPNDEEARRTLDIIEMSLEGVLIEKELES
B9: LC3A_132_246 (protein)
chain: SEEEYKKALAELKEIIDKIVELLKEGKDPLPAIVELEEKAREIAEKLSLEETEKLVEETIEYAEKRFEEELDPNDEEARRTLDIIEMLLEGVLIEKELRS
B10: LC3A_132_248 (protein)
chain: SEEELKEALEELKEILEKIVEALKNGEDPLPLIVELEEKALEIAEKLSLEETEELIDEAKEYAEELFEEELDPNDEEARRTLDIIEMLLDGVLIEKELKS
B11: LC3A_28_830 (protein)
chain: SKIEERIAKFKAEAEAAKASQEPATLTITVTSEDTVEEAKKIAEAMKEEAEKLKDVPDIGIVIDTDGKIDPEVLKILTDTADEIEEKYPNVTVIIALPEE
B12: LC3A_23_622 (protein)
chain: MYKVTVEADTIATPEEAEKYIKLVKEKVEEIKEKYKDKIEEVKLEIEREELPDGTVYLHITVTIIVKDDEELAQKLKNELVDFFDKNIPNGVISYEIEKL
B13: LC3A_free_46_2410 (protein)
chain: YVAEIDVDALAETKEKAEEFAKKIEEAAKEIAKEYGIEVEIEVKISKDEDGTYFVEIEITLEAETKETLEKAVNELIDKIEEIAEELGVSIIISYEISEA
B14: LC3A_28_1055 (protein)
chain: SAVEEQIKKALEEAKELAAKGEEALIEIEIEEDDTEEDVEKKLKTIEEIAEINKDLPSTSIIVNVNNKNKEEVTKKFADLGDELEKKYPNVTVIIALSEE
B15: LC3A_28_1327 (protein)
chain: SELEEQLEKQRKEALELAEKGEDVLIEVTITPETTLEEAEELMEKLRELVKEVAPKVKVSIVVDVEGGVSQEVIDAIAEKADEIEKEYPNATVIIALDED
B16: LC3A_free_39_2199 (protein)
chain: SEEEEEEAEEEILELAEEEGEEALEAAEELLEELEGNLELVEAVLEQVKRAKEEGADVLELLKRLLELVRKLQEEGKSEEEIIEAIEEEADVIINLIPID
B17: LC3A_28_1010 (protein)
chain: MSVVEETKKEAEKALEEAKKGNDAYLEIKITKDTTLEEVKEIGKIIEETAKKISEIENVKLYIVVDDDSNEEKHNIILDKLDEIEKKYPNVSSIVAYTDE
B18: LC3A_3_1354 (protein)
chain: SEELIEEQIERLREAGFSEEVLEAARAAFEGLAAQGHEEGIELLTEALLKHKDAPEEKKLRVLNNLLAEVQANPNLTQEEVEELVKLADLDLAIEELDEE
B19: LC3A_132_313 (protein)
chain: SEKKYEEIKKKLEELLKEAEKNINDKEKVEELLKEIRKLLEEAEKELSPEQVKELYDFVADRLYKLSLKADEAGKEDVSLLLDAAAIEAASKALKAEKKI
B20: LC3A_28_1162 (protein)
chain: SAIEESIKAAFEELEKAIKEGKNGVITLKVPGDATEEDIERLIKALEEIAKKAEEHGINGILIDVDGGVKQEHIDRLAKAAEEIEKKYPKVTIIIALSDE
B21: LC3A_free_46_2347 (protein)
chain: YKAEIDIDLLAEDEETLKKAVEEIVEAAKKIAKKYNLKVNIEVEIEKLEDGSYYARIKITLEGETKEDVEAAVNELIDEIDKIAKKYNVAAIISYEIIKT
B22: LC3A_free_46_2352 (protein)
chain: VEAKIEIDLLADDKEKLEKAVEEIIKKIKEIAKKYGLEVEINYEISKLEDGSYYAKIEITLKGEDLEDVKKAVNELINEIEEIAEKYGVSAVISYEIEDV
B23: LC3A_free_0_2121 (protein)
chain: KKTVVELVVILDEKTSEEKAKEAYEELKEKAEELAEENGWEVEVKLDKVDGRHIITVTLTSDEPDIDKGLELERKLSEIAEEIAKKLGLDATIYSSVYLE
B24: LC3A_free_8_2531 (protein)
chain: NVQEMVDLALKELDKLEKIAVEKAKELGLSRTDILELELVIGSAKIDIIEASDKSVEEIYKLFKEELKEILEEAKKYGEELYKEVEKKAKEALKKMEEAK
B25: LC3A_28_1140 (protein)
chain: SALVEAAKAQIEADAEADKDEPEVLLRVTITSEMTVEQAREIMDHVEEVVEKLKDKEKIYIVVDATEPISQEVLDEIVERLEEIEKKYPNVSSIIALPED
B26: LC3A_28_1037 (protein)
chain: DELRRRAEEAVKEAEEQAKKGEEAVVTIKVGKLPTEEAKRIVREALERLIKISKKYGNVKISVVIDVDGDQELVDAIIDVAEEAEKKNPNLTVIIALSEE
B27: LC3A_23_605 (protein)
chain: MYKVEVIVDFIDKPEEAEKKVEELLKKVEELLKKHKDIVKDYEIKVTREALPDGTTYVEVEITIIIDGTKEEAEEIRNELESIASETLPNGVISSEVEEL
B28: LC3A_59_2035 (protein)
chain: SAEAEAAAARVRERGPSVDVVAEVFREVLEKNGLDPELARDLVAALVAVLVEAGLITAEEGAAIRAEADAAIDRLTDVDELVSELRVIILDALLKKNELE
B29: LC3A_141_361 (protein)
chain: ATKKETFTLTAKTEEEAIEVAEKIKEKIREFMEKTGAKEVKVTVTITAYNKKTGEVKTETIVETVTPENLDLFEEGLLIELLSYFEKGADEVKVTVTIES

Target: MAP1LC3A, Q9H492
Experiment: median log2 fold change of GCK-ALFA target abundance (FLAG IP / Myc IP barcode read proportion) (log2 ratio); each designed protein is fused to an ALFA-tag nanobody in HEK293 cells to bring the named protein to FLAG-tagged glucokinase (GCK); Myc marks an untargeted standard; higher = target protein stabilised (more abundant)
Conditions: target protein: 3xFLAG-MCP-GCK-ALFA reporter; HEK293 landing pad (RPLP)
Protocol: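 LABEL-seq trans screen in HEK293 landing-pad cells. Each de novo designed 100-aa effector handle, binding the indicated effector (E3 ligase, DUB or autophagy protein), is fused to a constant NbALFA target handle and induced with 2 ug/mL doxycycline. A FLAG-MCP-GCK-ALFA target and a Myc-MCP standard reporter were transfected, and after 48 h circRNA barcodes were recovered by anti-FLAG and anti-Myc IP and sequenced. The value is the median across barcodes (at least 3 per design) of log2(FLAG/Myc read-proportion ratio), with the two transfection replicates pooled. Negative values mean degradation and positive values mean stabilisation of the target.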

| Binder | median log2 fold change |
| --- | --- |
| B1 | -0.664 |
| B2 | -0.0549 |
| B3 | 0.066 |
| B4 | -0.0408 |
| B5 | 0.222 |
| B6 | 0.154 |
| B7 | -0.0559 |
| B8 | -0.371 |
| B9 | -0.415 |
| B10 | -0.698 |
| B11 | 0.132 |
| B12 | -0.561 |
| B13 | 0.0318 |
| B14 | 0.0494 |
| B15 | -0.563 |
| B16 | 0.103 |
| B17 | -0.515 |
| B18 | 0.184 |
| B19 | -0.171 |
| B20 | -0.0306 |
| B21 | -0.556 |
| B22 | 0.204 |
| B23 | 0.00278 |
| B24 | -0.0124 |
| B25 | -0.0164 |
| B26 | -0.36 |
| B27 | -0.868 |
| B28 | 0.256 |
| B29 | -0.0634 |
